Experimental data: PubChem BioAssay (NCATS)
Results filed as inconclusive are left out. Activity calls are given as the source filed them. Calls follow the shape of the dose curve; as a rule, active = well fitted curve in the direction sought with a large enough effect; inconclusive = small, poorly fitted or top-dose-only effect, or another doubt; inactive = no such curve, though single readings can be large; an effect the other way counts as inactive or inconclusive.

How the values were obtained:
[1] = Cellular Toxicity (caspase-3) Hek293 (AID 664);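 also: cells exposed to compound for 16 h at 37 °C before readout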
How it was run: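 HEK293 cells were exposed to compounds in complete medium for 16 hr at 37 °C, then caspase-3/7 activity was read by Caspase-Glo 3/7 luminescence after 20 min at room temperature. Data normalized to DMSO and 100 uM tamoxifen; AC50 from Hill fits.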

[2] = Cellular Toxicity (caspase-3) N2a (AID 665); settings: N2a cells, luminescence, normalized: DMSO 0%, 10 µM staurosporine 100%; at 92.2 µM (top of the series);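 also: compound exposure lasted 16 h at 37 °C before readout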
How it was run: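 Mouse N2a neuroblastoma cells (1500/well) were treated with compounds for 16 h at 37 °C, then caspase-3/7 activity was read by Caspase-Glo luminescence after 1 h at room temperature. Data were normalized to DMSO and 10 uM staurosporine; AC50 from Hill fits.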

[3] = Cellular Toxicity (caspase-3) NIH 3T3 (AID 666);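 also: caspase signal read after 16 h compound exposure; 0% = DMSO basal and 100% = 100 µM tamoxifen stimulation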
How it was run: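 Mouse NIH 3T3 fibroblasts (1000 cells/well) were treated with compound for 16 hr at 37°C in complete medium; caspase-3/7 activity was read by Caspase-Glo luminescence. Normalized to DMSO and 100 uM tamoxifen; AC50 from Hill fits.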

[4] = Cellular Toxicity (caspase-3) Renal Proximal Tubule (AID 667); settings: renal proximal tubule cells; at 91.7 µM (top of the series), primary cells freshly taken from rat, solvent-only wells 0%, staurosporine 100% unless noted;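 also: cells exposed to compound for 16 hours at 37 °C before detection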
How it was run: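 AC50 derived by standard Hill fit of concentration-response data, normalized between DMSO basal and 10 uM staurosporine as 100% stimulation. Cells: primary rat kidney proximal tubule, 16 h treatment at 37 °C.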

[5] = target: Cytochrome P450 3A4 (Homo sapiens) (UniProt P08684); experiment: qHTS Assay for Inhibitors and Substrates of Cytochrome P450 3A4 (AID 884); also: % is scaled to controls: 0 for no effect and ±100 for the full control effect; nearly all actives have a fitted effect of over 50% in size
Cytochrome P450 3A4 (Homo sapiens), sequence (P08684 whole entry, looked up): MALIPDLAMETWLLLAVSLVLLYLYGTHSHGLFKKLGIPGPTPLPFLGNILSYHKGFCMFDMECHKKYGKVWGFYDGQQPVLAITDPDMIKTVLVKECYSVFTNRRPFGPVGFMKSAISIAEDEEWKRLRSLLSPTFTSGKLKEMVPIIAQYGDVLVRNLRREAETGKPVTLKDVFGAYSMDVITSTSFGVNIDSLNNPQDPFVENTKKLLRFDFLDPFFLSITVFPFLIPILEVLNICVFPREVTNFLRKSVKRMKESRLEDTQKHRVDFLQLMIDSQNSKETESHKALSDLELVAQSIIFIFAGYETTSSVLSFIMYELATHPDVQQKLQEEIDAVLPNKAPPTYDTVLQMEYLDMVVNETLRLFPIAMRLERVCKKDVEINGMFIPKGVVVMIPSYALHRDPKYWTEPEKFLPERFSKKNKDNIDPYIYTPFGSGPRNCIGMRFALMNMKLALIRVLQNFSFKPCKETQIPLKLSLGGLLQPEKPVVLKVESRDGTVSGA
How it was run: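 20 nM human CYP3A4 with 25 uM Luciferin-PPXE (at KM) in 200 mM KPO4, preincubated 10 min with compound; NADPH regeneration started a 60 min RT reaction. Luciferin detected by luminescence, normalized to 57 uM ketoconazole as full inhibition.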

[6] = Cell Viability - LYMP2-001 (AID 921);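 also: 0% = DMSO only and full inhibition = tetraoctylammonium bromide control wells; nearly all actives have a fitted effect of over 70% in size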
How it was run: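 Steps: seed 2500 lymphoblastoid cells/well; 5 hr, 37 C; add compound; 24 hr, 37 C; CellTiter-Glo reagent, 30 min room temperature; read luminescence. Concentration-response modeled by Hill equation for AC50.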

[7] = MultiTox-Fluor Cytotoxicity Assay - LYMP1-001 - Dead Cells (AID 946);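 also: 0% = DMSO and 100% = tetraoctylammonium bromide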
How it was run: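 AC50 from Hill fit of concentration-response; data normalized to DMSO (basal) and 15 uM tetraoctylammonium bromide (100%). LYMP1-001 lymphoblastoid cells, 2500/well, 16 hr compound at 37 C; dead-cell protease fluorescence, Ex/Em 485/520.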

[8] = MultiTox-Fluor Cytotoxicity Assay - LYMP1-001 - Live Cells (AID 947);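 also: 0% = DMSO only and full inhibition = tetraoctylammonium bromide control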
[9] = Cell Viability - LYMP1-002 - Assay at 16 hr (AID 948);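 also: 0% = DMSO alone and full effect = 92 µM tetraoctylammonium bromide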
How it was run: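 Seed 2500 LYMP1-002 cells per well in complete medium and hold 5 hr at 37 C. Add compound across a concentration series and incubate 16 hr at 37 C. Add CellTiter-Glo, wait 30 min at room temperature, read luminescence.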

[10] = MultiTox-Fluor Cytotoxicity Assay - LYMP1-002 - Live Cells (AID 955); also: % is scaled to controls: 0 for no effect and ±100 for the full control effect
How it was run: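 Human lymphoblastoid LYMP1-002 cells, 2500/well in complete medium, rested 5 hr at 37 C, then exposed to compounds for 16 hr at 37 C. Live-cell protease cleavage of GF-AFC read by fluorescence (Ex/Em 405/510) after 60 min at room temperature; AC50 from Hill fits.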

[11] = MultiTox-Fluor Cytotoxicity Assay - LYMP1-002 - Dead Cells (AID 960);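 also: 0% = DMSO and 100% = tetraoctylammonium bromide; nearly all actives have a fitted effect of over 60% in size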
How it was run: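 Human lymphoblastoid cells (LYMP1-002), 2500/well in complete medium, were exposed to compounds for 16 hr at 37 C. Dead-cell protease activity was read as bis-AAF-R110 fluorescence (Ex/Em 485/520), normalized to DMSO and 15 uM tetraoctylammonium bromide; AC50 from Hill fits.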

[12] = MultiTox-Fluor Cytotoxicity Assay - LYMP1-003 - Dead Cells (AID 961);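 also: 0% = DMSO and 100% = tetraoctylammonium bromide; nearly all actives have a fitted effect of over 70% in size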
How it was run: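 Human lymphoblastoid LYMP1-003 cells (2500/well) were treated with compounds for 16 hr at 37 C in complete medium. Dead-cell protease release was read by bis-AAF-R110 fluorescence (Ex/Em 485/520). AC50 came from Hill fits, normalized to DMSO and 15 uM tetraoctylammonium bromide.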

[13] = MultiTox-Fluor Cytotoxicity Assay - LYMP1-003 - Live Cells (AID 962);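 also: 0% = DMSO only and full loss = 92 µM tetraoctylammonium bromide; cytotoxic hits lower the live-cell protease signal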
How it was run: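 LYMP1-003 human lymphoblastoid cells (2500/well) in complete medium were preincubated 5 hr at 37 C, then exposed to compounds for 16 hr at 37 C. Live-cell protease cleavage of GF-AFC read by fluorescence (Ex/Em 405/510); AC50 from Hill fits.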

[14] = Cell Viability - LYMP1-003 - Assay at 40 hr (AID 964); also: % is scaled to controls: 0 for no effect and ±100 for the full control effect; nearly all actives have a fitted effect of over 60% in size
How it was run: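 Human lymphoblastoid LYMP1-003 cells, 2500/well in complete medium, rested 5 hr at 37 C, then exposed to compounds for 40 hr at 37 C. Viability read as intracellular ATP by CellTiter-Glo luminescence; AC50 from Hill fits of concentration-response data.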

[15] = Cell Viability - LYMP2-003 (AID 965);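 also: cells exposed to compounds for 24 h before reading; 0% = DMSO only and full effect = 92 µM tetraoctylammonium bromide; nearly all actives have a fitted effect of over 50% in size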
How it was run: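 Seed 2500 lymphoblastoid cells/well; incubate 5 hr, 37 C; add compounds; incubate 24 hr, 37 C; add CellTiter-Glo, 30 min RT; read luminescence. AC50 from Hill fit.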

[16] = Cell Viability - LYMP2-004 (AID 966);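 also: plate controls were DMSO only for no effect and tetraoctylammonium bromide control for full effect; nearly all actives have a fitted effect of over 65% in size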
How it was run: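 Human lymphoblastoid cells (2500/well) in complete medium were treated with compounds for 24 hr at 37 C, then intracellular ATP was measured by CellTiter-Glo luminescence. AC50 values came from Hill-equation fits of concentration-response data.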

[17] = Cell Viability - LYMP2-005 (AID 967);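 also: plate controls were DMSO only for no effect and 92 µM tetraoctylammonium bromide control for full effect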
How it was run: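 Acute cytotoxicity is scored as a concentration-dependent drop in intracellular ATP in human lymphoblastoid LYMP2-005 cells after 24 h compound treatment. ATP is quantified by luciferase luminescence, and AC50 is derived by Hill-equation modelling.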

[18] = Cell Viability - LYMP2-009 (AID 968);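 also: 0% = DMSO alone and the full-kill end = tetraoctylammonium bromide at 92 µM; nearly all actives have a fitted effect of over 55% in size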
[19] = Cell Viability - LYMP2-011 (AID 969);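 also: 0% = DMSO only and full inhibition = 92 µM tetraoctylammonium bromide; nearly all actives have a fitted effect of over 60% in size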
How it was run: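 Human lymphoblastoid cells (2500/well) were plated in complete medium, preincubated 5 hr at 37 C, then exposed to compounds for 24 hr at 37 C. Intracellular ATP was read by CellTiter-Glo luminescence, and AC50 came from Hill-equation concentration-response fits.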

[20] = Cell Viability - LYMP2-013 (AID 970);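 also: 0% = DMSO only and full inhibition = tetraoctylammonium bromide control; nearly all actives have a fitted effect of over 55% in size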
How it was run: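 Human lymphoblastoid cells, 2500/well, were preincubated 5 hr at 37 C, then treated with compounds for 24 hr at 37 C in complete medium. Intracellular ATP was read by CellTiter-Glo luminescence; AC50 from Hill-equation fits of concentration-response data.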

[21] = Cell Viability - LYMP2-015 (AID 971);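 also: 0% = DMSO only and full effect = 92 µM tetraoctylammonium bromide; nearly all actives have a fitted effect of over 55% in size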
How it was run: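 Human lymphoblastoid cells (2500/well) in complete medium were preincubated 5 hr at 37 C, then compound-treated 24 hr at 37 C. Intracellular ATP was read by CellTiter-Glo luminescence after 30 min at room temperature; AC50 came from Hill-equation concentration-response fits.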

COc1ccc(C=O)cc1OC
inactive: outcome [1] | caspase-3 activation [2] -1.73% | outcome [3] | caspase-3 activation [4] -4.32% | Potency [5] | Potency [6] | Potency [7] | Potency [8] | Potency [9] | outcome [10] | Potency [11] | Potency [12] | Potency [13] | Potency [14] | Potency [15] | Potency [16] | Potency [17] | Potency [18] | Potency [19] | Potency [20] | Potency [21]
